# FBPA Giardia inh = blocks Giardia fructose-bisphosphate aldolase activity; actives 0.71% (n = 290,000); A8B2U2; Potency, µM (titrated, usually from 59.6 µM), for inactives: at the top dose activity, negative = inhibition, hits mostly inhibitors; purified Giardia FBPA; AID 2451; further: potency means the concentration at half of the fitted maximal effect; on the % scale 0 is the no-effect control and ±100 the full control effect; nearly all actives have a fitted effect of over 55% in size
#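 40 nM FBPA preincubated 10 min at RT with compound (up to 57.5 uM final), then substrate plus GAPDH/TPI/NAD/arsenate coupling and diaphorase/resazurin added. Fluorescence read after 20 min at RT, 525/598 nm.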
# LmPK inh = LmPK (Leishmania mexicana) enzyme inhibition; Q27686; purified LmPK, Kinase-Glo ATP luminescence, 1 h; Potency, µM (top dose mostly 57.5 µM), without a hit: at the highest dose activity change, negative = inhibition, usual class: inhibitors; actives 0.37% (n = 290,000); AID 1721; further: potency means the concentration at half of the fitted maximal effect; on the % scale 0 is the no-effect control and ±100 the full control effect
# Target sequence (Q27686 whole entry, looked up): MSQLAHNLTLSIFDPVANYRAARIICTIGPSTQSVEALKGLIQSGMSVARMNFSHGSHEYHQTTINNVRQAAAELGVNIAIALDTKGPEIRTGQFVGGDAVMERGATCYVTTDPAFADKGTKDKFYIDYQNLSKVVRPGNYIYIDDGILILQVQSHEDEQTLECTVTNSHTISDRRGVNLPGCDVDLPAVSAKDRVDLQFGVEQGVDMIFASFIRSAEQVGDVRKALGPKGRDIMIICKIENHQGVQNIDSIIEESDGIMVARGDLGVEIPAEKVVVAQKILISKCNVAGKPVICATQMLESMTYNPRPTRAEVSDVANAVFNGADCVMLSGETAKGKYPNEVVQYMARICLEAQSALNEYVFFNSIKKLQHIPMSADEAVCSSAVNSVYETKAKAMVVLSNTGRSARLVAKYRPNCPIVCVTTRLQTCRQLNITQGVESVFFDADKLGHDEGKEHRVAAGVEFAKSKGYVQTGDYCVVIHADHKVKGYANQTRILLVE
#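 Screened at intermediate enzyme activity to detect both inhibitors and activators: LmPK at 0.1 nM, with a 0.5 nM enzyme column as activation reference. PEP 0.5 mM, ADP 0.1 mM; ATP detected by luminescence after 1 h.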
# TbPYK inhibitor = inhibitors of Trypanosoma brucei pyruvate kinase; Q57TT1; TbPYK enzyme, Kinase-Glo Plus ATP luminescence, 45 min; Potency, µM (titrated, usually from 76.8 µM), without a hit: top-dose activity, negative = inhibition, most hits filed as inhibitors; actives 0.12% (n = 410,000); further: potency means the concentration at half of the fitted maximal effect; on the % scale 0 is the no-effect control and ±100 the full control effect; nearly all actives have a fitted effect of over 50% in size
#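 Screened from lowest to highest concentration, compounds were pinned into TbPYK/substrate mixtures, and ADP (130 uM final) was added. Plates sat at room temperature for 45 min prior to Kinase-Glo Plus detection by luminescence.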
# RE007 growth inh = less growth of the S. pombe RE007 Vpr strain; Potency, µM (top dose mostly 92.2 µM), without a hit: at the top dose activity change, negative = less growth, actives largely listed as inhibitors; S. pombe RE007 Vpr strain, BacTiter-Glo ATP luminescence, 24 h; AID 651644; actives 0.21% (n = 360,000); active means well fitted falling curve with a large enough effect; inconclusive means small, poorly fitted or top-dose-only effect; inactive means no such curve, though single readings can be large or run the other way; further: potency means the concentration at half of the fitted maximal effect; on the % scale 0 is the no-effect control and ±100 the full control effect; nearly all actives have a fitted effect of over 50% in size
#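 Fission yeast strain RE007, carrying one chromosomally integrated HIV-1 vpr copy, was seeded at OD 0.01 in PMG+AL medium with 23 nL pinned compound. After 24 h at 30 °C and 99% humidity, viability was read by BacTiter-Glo luminescence.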
# Shiga toxin inh = blocks Shiga toxin action in Vero cells; actives 9.2% (n = 290,000); inhibition, % at 38.7 µM; Vero cells, Shiga toxin protein synthesis inhibition reporter; in the data active means inhibition mostly above about 28%, no sharp cut-off; inactive means mostly below about 43%; further: 0% is about no effect
# CHX counter = affects cycloheximide protein synthesis inhibition readout, counter-screen | actives 12% (n = 300,000) | cell reporter, cycloheximide protein synthesis inhibition counterscreen | max response, %; in the data active means max response mostly above about 13%, no sharp cut-off; inactive means mostly below about 14%; further: read at 38.3 µM for the half of the compounds with a filed dose; 0% is about no effect
# An asterisk follows results filed as active; ? = inconclusive; · = not tested or not shown; [ ] = another dose, or the depositor's remark. This is one part of a sample in which hits are shown more often than they occur. Unless noted, the call rests on the fitted dose curve; in most records, active means well fitted curve in the direction sought with a large enough effect; inconclusive means small, poorly fitted or top-dose-only effect, or another doubt; inactive means no such curve, though single readings can be large; an effect the other way counts as inactive or inconclusive.
SMILES,FBPA Giardia inh,LmPK inh,TbPYK inhibitor,RE007 growth inh,Shiga toxin inh,CHX counter
CCOc1cc(C2/C(=C(/O)c3ccc(OC(C)C)cc3)C(=O)C(=O)N2CCCOC)ccc1O (stereo not given),23%,-1%,-11%,7%,87*,48*
Cc1ccc(/C=N/c2sc(Cc3ccccc3)c(C)c2C(N)=O)o1,0%,-1%,-20%,-2%,-6,-4
CS(=O)(=O)c1nc([N+](=O)[O-])nn1CCCc1ccccc1,·,·,-5%,8%,·,·
Fc1ccc(C2CCCN2Cc2nc(Cc3ccccc3F)no2)cc1 (stereo not given),1%,-2%,-2%,-14%,19,13*
CC1(c2ccccc2)CC(c2ccccc2)=Nc2ccccc2N1 (stereo not given),-22%,3%,-7%,-8%,91*,57*
COc1ccc(-c2nc3ccc([N+](=O)[O-])cc3[nH]2)cc1,-25%,-11%,-14%,-25%,57*,60*
COc1cc(/C=C2/SC(=Nc3ccc(O)cc3)NC2=O)cc(OC)c1O,-13%,-6%,-4%,6%,32,-5
FC(F)(F)Sc1ccc(NC(=S)NCc2ccccc2)cc1,-11%,7%,-8%,-13%,18,12
Cc1cccnc1NC(=O)c1ccc(OCc2c(C)noc2C)cc1,·,-4%,1%,-1%,52*,22*
CC(C)NC(=O)CCc1nnc(Cc2cccc(C(F)(F)F)c2)o1,3%,-6%,0%,-15%,92*,28*
COc1ccccc1CNc1ccc(Br)cn1,-11%,-1%,?,-3%,99*,50*
Cc1ccc(CN(C(=O)c2ccccc2)c2ccccn2)o1,·,·,1%,·,·,·
Brc1ccccc1C1CC(c2ccccc2)=Nc2ccccc2N1 (stereo not given),?,-5%,-6%,-28%,91*,97*
CCc1cc2c(=O)c(-c3nc4ccccc4[nH]3)coc2c(CN2CCCCC2)c1O,-16%,6%,5%,-16%,35,27*
CCCC(=O)c1ccc(N2CCCCC2)c(F)c1,0%,0%,-4%,-6%,94*,47*
Cc1ccc(-c2nc(C)c(CCNS(=O)(=O)c3ccccc3F)s2)cc1,·,·,-1%,·,·,·
Cc1ccc2nc(CNC(=O)C3CCC(=O)N(Cc4ccccc4F)C3)cn2c1 (stereo not given),·,-12%,-2%,-22%,-4,-1
CCCCNC(=O)COC(=O)c1ccc(F)cc1Cl,2%,5%,-6%,19%,76*,13*
CCCCc1ccc(NC(=O)Nc2cccnc2)cc1,15%,-8%,7%,16%,153*,76*
Cc1ccc(C(=O)Nc2ccc(N3CCOCC3)nc2)cc1,0%,0%,-3%,-2%,75*,20*
O=C(Nc1ccc(Br)c(Cl)c1)c1ccco1,-6%,-8%,-4%,?,76*,41*
CCC(=O)Nc1nc(C)c(-c2csc(Nc3ccccn3)n2)s1,-14%,0%,0%,10%,103*,33*
O=C1c2ccccc2NC(c2cccc(O)c2)N1O (stereo not given),-30%,7%,-9%,-10%,26,16*
COc1ccc(CNC(=O)C2CC(c3cccc([N+](=O)[O-])c3)=NO2)cc1 (stereo not given),-5%,-1%,4%,-12%,38*,36*
CC(C)=NO[C@@H](C)c1cn([C@H](CO)Cc2ccccc2)nn1,2%[12.9 µM],·,·,·,·,·
SMILES,FBPA Giardia inh,LmPK inh,TbPYK inhibitor,RE007 growth inh,Shiga toxin inh,CHX counter
CN(Cc1ccccc1)Cc1c(O)ccc2c(=O)c(-c3ccccc3)c(C(F)(F)F)oc12,·,·,4%,·,·,·
O=C(NCCc1ccccc1)c1nn(-c2ccc(F)cc2)nc1CO,·,·,3%,·,·,·
COc1cc(Cl)c(C)cc1NC(=O)CSc1nc2c(c(=O)[nH]1)CCCC2,·,·,-7%,·,·,·
Cc1cc(C)nc(NC(=O)c2cc3ccccc3o2)n1,-6%,-17%,0%,-1%,39,4
Cc1nc2ccc(NC(=O)c3ccc(Br)o3)cc2s1,-13%,-6%,29%,13%,66*,36*
CCn1c(/C=C/c2c[nH]c3ccccc23)nc2ccccc2c1=O,-7%,-2%,2%,1%,50*,41*
CC(C)C(=O)Nc1ccc(C(=O)c2ccccc2)cc1,-1%,-1%,2%,19%,57*,50*
O=S(=O)(Nc1ccc(F)cc1)N1CCOCC1,2%,2%,7%,9%,4,34*
CO/N=C(\C(=O)N[C@@H]1C(=O)N2C(C(=O)OCOC(=O)C(C)(C)C)=C(C)CS[C@H]12)c1csc(N)n1,·,·,2%,·,·,·
Cc1cc(/C=C2/C(=O)N(C)C(=S)N2C)c(C)n1C1CC1,-27%,-11%,-24%,1%,20,14*
CC(=O)c1sc(NC(=O)c2cc(=O)c3ccccc3o2)nc1C,3%,1%,-7%,13%,60*,36*
NC(=O)C1(N2CCCCC2)CCN(C(=S)Nc2ccccc2)CC1,2%,-6%,0%,-18%,-10,-2
N#Cc1cccc(-c2nc3cnc(Nc4ccccc4)nc3n(C[C@H]3CCCO3)c2=O)c1,0%,·,-7%,·,·,·
Cc1ccc(C(=O)N(CN2CCCC2=O)c2ccccc2)cc1C,3%,-4%,-1%,10%,70,2
O=C(NCC(=O)N1CCN(c2ccccc2)CC1)c1cccs1,5%,-2%,33%,-10%,21,22*
O=C(Nc1nc(-c2cccs2)cs1)c1cccc(S(=O)(=O)N2CCCCC2)c1,-10%,1%,-30%,-13%,17,18*
O=C1/C(=C/c2ccccc2[N+](=O)[O-])COc2ccccc21,-1%,-2%,-5%,-14%,155*,76*
CC(=O)n1cc(N(C(=O)CCl)c2ccc(C)cc2)c2ccccc21,-1%,7%,-1%,4%,4,22*
O=C(O)CNC(=O)/C=C/c1ccc(Cl)cc1Cl,13%,9%,-6%,18%,28,-1
Cc1ccccc1CN1C(=O)c2ccccc2Sc2ccc(C(=O)OCc3ccco3)cc21,·,·,-2%,·,·,·
O=C(Nc1ccccc1)c1cccc(N2C(=O)C3C4C=CC(C5CC45)C3C2=O)c1 (stereo not given),·,5%,-1%,15%,8,3
COCc1nnc(NC(=O)COc2ccc3c(c2)OCO3)s1,-23%,-4%,2%,3%,7,6
CC(C)(C)OC(=O)NC(Cc1ccccc1)C(=O)NC1COC2CC(n3ccc(=O)[nH]c3=O)OC12 (stereo not given),5%,·,·,·,6,-5
CSc1cccc(NC(=O)CNC(=O)c2ccc3c(c2)OCO3)c1,·,·,-6%,-9%,·,·
Fc1ccc(-c2nnsc2Sc2ccccn2)cc1,4%,-7%,-8%,22%,67*,34*
CCOC(=O)c1c(C)[nH]c(C)c1-c1ccccc1OC,0%,2%,0%,28%,-20,-7

# Screens (PubChem BioAssay)
